Measurements reported in PubChem BioAssay (EPA / NIEHS).
Inconclusive results are not listed. Activity calls are given as the source filed them. Rule for the calls, unless noted: active = hit-call score of the fitted dose curve at least 0.9, where 1 is the maximum; inactive = score below 0.9.

Columns and labels:
[1] = target: Oxysterols receptor LXR-alpha (Homo sapiens) (UniProt Q13133); test: ATG_LXRa_TRANS: Attagene TRANS-FACTORIAL HepG2 Assay for human Liver X Receptor alpha (LXRa) (AID 2282980; active = hit-call score of the fitted dose curve at least 0.9, where 1 is the maximum); conditions: HepG2 Attagene TRANS reporter, LXRa transactivation
Sequence of Oxysterols receptor LXR-alpha (Homo sapiens) (Q13133 whole entry, looked up, the tested form may be a part): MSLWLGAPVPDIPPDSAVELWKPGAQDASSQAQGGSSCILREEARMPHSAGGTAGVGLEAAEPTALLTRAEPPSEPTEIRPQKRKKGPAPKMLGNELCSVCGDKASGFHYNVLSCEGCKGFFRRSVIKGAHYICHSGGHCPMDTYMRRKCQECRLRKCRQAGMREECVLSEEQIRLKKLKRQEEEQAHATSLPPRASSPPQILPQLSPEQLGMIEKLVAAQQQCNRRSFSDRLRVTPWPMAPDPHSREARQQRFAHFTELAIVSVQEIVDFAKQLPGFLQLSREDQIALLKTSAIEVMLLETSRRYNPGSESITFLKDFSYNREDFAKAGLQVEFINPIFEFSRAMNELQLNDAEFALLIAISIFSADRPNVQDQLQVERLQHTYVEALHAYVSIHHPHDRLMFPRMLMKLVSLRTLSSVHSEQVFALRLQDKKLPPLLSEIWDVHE
Summary of the method: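 In this multiplexed TRANS system, compounds act on HepG2 cells carrying GAL4-UAS reporter units and a receptor-GAL4 fusion for 24 h. Induced reporter RNA is amplified, fluorescently labelled and sized by capillary electrophoresis, with DMSO as baseline.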

[2] = target: Oxysterols receptor LXR-beta (Homo sapiens) (UniProt P55055); test: ATG_LXRb_TRANS: Attagene TRANS-FACTORIAL HepG2 Assay for human Liver X Receptor beta (LXRb) (AID 2282981; active = hit-call score of the fitted dose curve at least 0.9, where 1 is the maximum); conditions: HepG2 Attagene TRANS GAL4-LXRb reporter, mRNA
Sequence of Oxysterols receptor LXR-beta (Homo sapiens) (P55055 whole entry, looked up, the tested form may be a part): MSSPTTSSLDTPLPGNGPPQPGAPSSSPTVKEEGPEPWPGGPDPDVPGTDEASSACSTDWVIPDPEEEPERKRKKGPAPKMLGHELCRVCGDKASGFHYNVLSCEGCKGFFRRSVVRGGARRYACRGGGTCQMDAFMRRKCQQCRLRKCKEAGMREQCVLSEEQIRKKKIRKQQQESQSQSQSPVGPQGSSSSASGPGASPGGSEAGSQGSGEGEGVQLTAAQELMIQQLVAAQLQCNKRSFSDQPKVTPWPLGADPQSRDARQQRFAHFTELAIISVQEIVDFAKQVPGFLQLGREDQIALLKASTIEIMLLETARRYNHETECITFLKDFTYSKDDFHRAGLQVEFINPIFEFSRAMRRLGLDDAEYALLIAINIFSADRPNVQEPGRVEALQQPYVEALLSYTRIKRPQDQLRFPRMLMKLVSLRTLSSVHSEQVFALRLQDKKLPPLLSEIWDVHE
Summary of the method: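 HepG2 cells transiently transfected with multiple reporter transcription units carrying chimeric NR-Gal4 proteins acting on GAL4-UAS reporters; compound exposure 24 h. Reporter mRNA quantified by RT-PCR, 6-FAM labelling, HpaI digestion and capillary electrophoresis; gain of signal versus DMSO.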

[3] = ATG_M_06_TRANS: Attagene TRANS-FACTORIAL HepG2 Assay for M06 Transcription Factor (Internal Marker) (AID 2282983; active = hit-call score of the fitted dose curve at least 0.9, where 1 is the maximum); conditions: HepG2 Attagene TRANS M06 internal marker reporter
Summary of the method: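 Internal-marker background readout from a multiplexed TRANS reporter system in HepG2; 24 h dosing; mRNA induction quantified by RT-PCR plus capillary electrophoresis fluorescence; DMSO as negative control and baseline.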

[4] = ATG_M_32_TRANS: Attagene TRANS-FACTORIAL HepG2 Assay for M32 Transcription Factor (Internal Marker) (AID 2282984; active = hit-call score of the fitted dose curve at least 0.9, where 1 is the maximum); conditions: HepG2 Attagene TRANS M32 internal marker reporter
Summary of the method: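 HepG2 cells transiently transfected with multiple GAL4-UAS reporter transcription units, dosed for 24 hours; reporter mRNA quantified by RT-PCR, 6-FAM primer extension, HpaI digestion and capillary electrophoresis. Gain-of-signal fitted versus DMSO baseline; internal background-control marker.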

[5] = target: Transcriptional activator Myb (Homo sapiens) (UniProt P10242); test: ATG_Myb_CIS: Attagene CIS-FACTORIAL HepG2 Assay for human Myeloblastosis (Myb) Proto-Oncogene Transcription Factor (AID 2282986); conditions: HepG2 Attagene CIS-FACTORIAL Myb reporter transcription; actives raise or lower the signal
Sequence of Transcriptional activator Myb (Homo sapiens) (P10242 whole entry, looked up): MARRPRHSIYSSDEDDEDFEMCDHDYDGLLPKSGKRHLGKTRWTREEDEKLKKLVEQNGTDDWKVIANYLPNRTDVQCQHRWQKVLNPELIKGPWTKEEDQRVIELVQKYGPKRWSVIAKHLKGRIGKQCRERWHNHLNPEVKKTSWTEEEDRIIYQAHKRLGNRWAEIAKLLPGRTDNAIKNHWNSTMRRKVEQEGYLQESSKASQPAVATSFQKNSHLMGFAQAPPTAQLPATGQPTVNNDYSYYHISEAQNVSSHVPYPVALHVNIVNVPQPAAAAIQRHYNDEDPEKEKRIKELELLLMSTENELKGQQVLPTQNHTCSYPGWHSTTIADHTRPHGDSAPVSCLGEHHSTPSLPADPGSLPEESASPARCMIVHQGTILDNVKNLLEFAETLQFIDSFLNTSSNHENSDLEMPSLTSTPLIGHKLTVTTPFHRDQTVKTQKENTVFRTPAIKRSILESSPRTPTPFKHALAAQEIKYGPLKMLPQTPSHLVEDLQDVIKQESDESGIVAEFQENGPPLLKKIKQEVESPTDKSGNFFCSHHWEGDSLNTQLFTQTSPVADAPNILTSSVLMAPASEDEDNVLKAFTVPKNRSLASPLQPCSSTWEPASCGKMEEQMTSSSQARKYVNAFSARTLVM
Summary of the method: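 Reporter transcript levels, quantified by fluorescent RT-PCR and capillary electrophoresis, serve as the read-out. Transfected HepG2 cells carrying cis-promoter reporter units are dosed for 24 hours, and curves are fitted bidirectionally against DMSO controls.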

[6] = target: Nuclear respiratory factor 1 (Homo sapiens) (UniProt Q16656); test: ATG_NRF1_CIS: Attagene CIS-FACTORIAL HepG2 Assay for human Nuclear Respiratory Factor 1 (NRF1) Orphan Gene (AID 2282987); conditions: HepG2 NRF1 cis-element reporter, Attagene multiplex; actives raise or lower the signal
Sequence of Nuclear respiratory factor 1 (Homo sapiens) (Q16656 whole entry, looked up): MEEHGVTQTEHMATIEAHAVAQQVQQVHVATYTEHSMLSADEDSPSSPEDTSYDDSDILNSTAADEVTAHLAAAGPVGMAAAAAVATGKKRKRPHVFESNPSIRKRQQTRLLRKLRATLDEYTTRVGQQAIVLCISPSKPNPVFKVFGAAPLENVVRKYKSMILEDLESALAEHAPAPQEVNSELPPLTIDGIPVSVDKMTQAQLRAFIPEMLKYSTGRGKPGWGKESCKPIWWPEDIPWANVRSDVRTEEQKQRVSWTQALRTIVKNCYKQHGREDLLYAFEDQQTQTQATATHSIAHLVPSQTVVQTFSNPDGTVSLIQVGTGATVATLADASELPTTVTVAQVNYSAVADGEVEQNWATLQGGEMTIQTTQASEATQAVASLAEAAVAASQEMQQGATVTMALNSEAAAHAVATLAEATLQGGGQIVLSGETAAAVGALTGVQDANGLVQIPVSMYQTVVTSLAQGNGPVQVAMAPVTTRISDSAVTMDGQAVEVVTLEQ
Summary of the method: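 Multiplexed cis-reporter assay, HepG2 cells, 24 h treatment. Total RNA → oligo(dT) RT → PCR with reporter-specific primers → 6-FAM primer extension → HpaI cut → CE. Bidirectional fit vs DMSO.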

[7] = ATG_NFI_CIS: Attagene CIS-FACTORIAL HepG2 Assay for human Nuclear Factor I (NFI) (AID 2282989); conditions: HepG2 cis-regulatory reporter, NFI response element transcription; actives raise or lower the signal
Summary of the method: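 Endogenous TF activity in HepG2 cells transiently transfected with cis-element-driven multiplexed reporter units, read 24 h after dosing. Reporter mRNA quantified by RT-PCR, 6-FAM labelling, HpaI digestion and capillary electrophoresis; bidirectional fit versus DMSO.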

[8] = target: Myc proto-oncogene protein (Homo sapiens) (UniProt P01106); test: ATG_Myc_CIS: Attagene CIS-FACTORIAL HepG2 Assay for human Myelocytomatosis (Myc) Proto-Oncogene Transcription Factor (AID 2282990); conditions: HepG2, Attagene cis-reporter transcription factor activity; actives raise or lower the signal
Sequence of Myc proto-oncogene protein (Homo sapiens) (P01106 whole entry, looked up): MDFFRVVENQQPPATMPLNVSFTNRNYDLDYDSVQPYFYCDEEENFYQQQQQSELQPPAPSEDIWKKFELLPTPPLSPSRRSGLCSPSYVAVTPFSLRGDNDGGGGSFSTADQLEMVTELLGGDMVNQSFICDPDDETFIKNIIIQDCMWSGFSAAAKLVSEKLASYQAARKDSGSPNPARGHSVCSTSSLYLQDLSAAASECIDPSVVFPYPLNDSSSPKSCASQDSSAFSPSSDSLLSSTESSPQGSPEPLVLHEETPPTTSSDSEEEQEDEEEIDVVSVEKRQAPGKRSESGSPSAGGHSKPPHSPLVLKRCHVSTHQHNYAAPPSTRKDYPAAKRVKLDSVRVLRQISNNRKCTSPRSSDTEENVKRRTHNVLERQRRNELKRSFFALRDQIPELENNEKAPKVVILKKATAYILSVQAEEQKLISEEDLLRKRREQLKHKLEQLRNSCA
Summary of the method: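 DMSO-normalised, bidirectionally fitted reporter mRNA signal. HepG2 cells transfected with cis reporter constructs, treated 24 h; transcripts detected by RT-PCR, 6-FAM primer extension and CE.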

[9] = ATG_NF_kB_CIS: Attagene CIS-FACTORIAL HepG2 Assay for human Nuclear Factor Kappa B (NF-kB) (AID 2282991); conditions: HepG2 Attagene cis-factorial NF-kB reporter mRNA; actives raise or lower the signal
Summary of the method: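 Transient MRTU transfection of human HepG2 liver cells → 24 h chemical exposure → total RNA, oligo(dT) RT → PCR, 6-FAM primer extension, HpaI digest 2 h 37 C → CE fragment analysis. Bidirectional fitting, DMSO negative control.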

[10] = ATG_NRF2_ARE_CIS: Attagene CIS-FACTORIAL HepG2 Assay for human Nuclear Factor Erythroid 2 Related Factor 2 (NFR2) response to Antioxidant Response Elements (ARE) (AID 2282992); conditions: HepG2 Attagene ARE/NRF2 reporter, transcription factor activity; actives raise or lower the signal;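 for AC50: reporter mRNA level measured by RT-PCR and capillary electrophoresis fluorescence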
Summary of the method: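 Cis-factorial assay: transfected HepG2 reporter library, 24 h dosing, mRNA readout via RT-PCR/CE; DMSO-referenced bidirectional analysis.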

[11] = target: Hepatocyte nuclear factor 4-alpha (Homo sapiens) (UniProt P41235); test: ATG_HNF4a_TRANS: Attagene TRANS-FACTORIAL HepG2 Assay for human Hepatocyte Nuclear Factor 4 alpha (HNF4a) (AID 2282982; active = hit-call score of the fitted dose curve at least 0.9, where 1 is the maximum); conditions: HepG2 HNF4a transactivation reporter, mRNA readout
Sequence of Hepatocyte nuclear factor 4-alpha (Homo sapiens) (P41235 whole entry, looked up, the tested form may be a part): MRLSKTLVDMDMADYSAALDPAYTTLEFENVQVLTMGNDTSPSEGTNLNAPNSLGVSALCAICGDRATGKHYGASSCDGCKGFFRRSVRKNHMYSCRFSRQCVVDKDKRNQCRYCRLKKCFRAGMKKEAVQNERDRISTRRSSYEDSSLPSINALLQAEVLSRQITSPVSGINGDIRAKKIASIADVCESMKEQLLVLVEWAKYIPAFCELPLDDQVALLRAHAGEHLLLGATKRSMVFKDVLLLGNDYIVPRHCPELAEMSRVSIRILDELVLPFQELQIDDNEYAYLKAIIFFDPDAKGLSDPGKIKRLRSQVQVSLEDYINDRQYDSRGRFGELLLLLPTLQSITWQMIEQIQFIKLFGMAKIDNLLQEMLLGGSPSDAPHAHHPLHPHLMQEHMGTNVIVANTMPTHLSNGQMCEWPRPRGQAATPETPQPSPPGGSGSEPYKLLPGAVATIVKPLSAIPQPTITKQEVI
Summary of the method: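 HepG2 cells transiently transfected with multiplexed GAL4-UAS reporter units responsive to chimeric NR-GAL4 proteins; compound exposure 24 h. Reporter mRNA quantified by RT-PCR, 6-FAM labelling, HpaI digestion and capillary electrophoresis; gain of signal versus DMSO baseline.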

[12] = target: Nuclear receptor subfamily 4 group A member 2 (Homo sapiens) (UniProt P43354); test: ATG_NURR1_TRANS: Attagene TRANS-FACTORIAL HepG2 Assay for human Nuclear Receptor Related Protein 1 (NURR1) (AID 2282985; active = hit-call score of the fitted dose curve at least 0.9, where 1 is the maximum); conditions: HepG2 Attagene TRANS reporter, mRNA readout
Sequence of Nuclear receptor subfamily 4 group A member 2 (Homo sapiens) (P43354 whole entry, looked up, the tested form may be a part): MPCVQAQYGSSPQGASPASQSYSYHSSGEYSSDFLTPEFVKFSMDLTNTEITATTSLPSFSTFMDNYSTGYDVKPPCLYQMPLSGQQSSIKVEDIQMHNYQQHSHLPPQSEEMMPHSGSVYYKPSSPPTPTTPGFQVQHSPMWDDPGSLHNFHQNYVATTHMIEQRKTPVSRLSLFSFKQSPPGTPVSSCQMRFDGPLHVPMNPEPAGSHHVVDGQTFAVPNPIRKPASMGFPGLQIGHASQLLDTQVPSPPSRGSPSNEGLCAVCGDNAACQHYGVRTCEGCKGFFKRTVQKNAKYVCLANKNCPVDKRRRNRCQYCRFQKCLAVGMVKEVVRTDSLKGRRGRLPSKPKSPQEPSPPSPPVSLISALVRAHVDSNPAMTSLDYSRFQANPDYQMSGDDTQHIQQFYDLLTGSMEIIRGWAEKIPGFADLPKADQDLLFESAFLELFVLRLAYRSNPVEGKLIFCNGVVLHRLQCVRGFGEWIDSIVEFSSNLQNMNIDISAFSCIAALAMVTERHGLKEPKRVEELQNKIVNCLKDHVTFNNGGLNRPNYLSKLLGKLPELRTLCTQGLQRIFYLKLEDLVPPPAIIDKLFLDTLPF
Summary of the method: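 HepG2 cells transiently transfected with GAL4-UAS reporter units and chimeric NR-Gal4 constructs; chemical exposure 24 h. Reporter mRNA quantified by RT-PCR, fluorescent labelling and capillary electrophoresis; gain of signal fitted relative to DMSO baseline.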

[13] = ATG_Oct_MLP_CIS: Attagene CIS-FACTORIAL HepG2 Assay for human Octamer-Binding Transcription Factor (Oct) (AID 2282993); conditions: HepG2 Attagene cis-factorial Oct reporter, mRNA; actives raise or lower the signal
Summary of the method: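 HepG2 cells transiently transfected with cis-element-driven reporter transcription units (endogenous TF activity); 24 h compound exposure. Reporter mRNA quantified by RT-PCR, 6-FAM labelling, HpaI digestion and capillary electrophoresis; bidirectional fit versus DMSO baseline.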

[14] = target: Cellular tumor antigen p53 (Homo sapiens) (UniProt P04637); test: ATG_p53_CIS: Attagene CIS-FACTORIAL HepG2 Assay for human p53 Transcription Factor (AID 2282994); conditions: HepG2 p53 cis-element reporter, Attagene mRNA; actives raise or lower the signal
Sequence of Cellular tumor antigen p53 (Homo sapiens) (P04637 whole entry, looked up): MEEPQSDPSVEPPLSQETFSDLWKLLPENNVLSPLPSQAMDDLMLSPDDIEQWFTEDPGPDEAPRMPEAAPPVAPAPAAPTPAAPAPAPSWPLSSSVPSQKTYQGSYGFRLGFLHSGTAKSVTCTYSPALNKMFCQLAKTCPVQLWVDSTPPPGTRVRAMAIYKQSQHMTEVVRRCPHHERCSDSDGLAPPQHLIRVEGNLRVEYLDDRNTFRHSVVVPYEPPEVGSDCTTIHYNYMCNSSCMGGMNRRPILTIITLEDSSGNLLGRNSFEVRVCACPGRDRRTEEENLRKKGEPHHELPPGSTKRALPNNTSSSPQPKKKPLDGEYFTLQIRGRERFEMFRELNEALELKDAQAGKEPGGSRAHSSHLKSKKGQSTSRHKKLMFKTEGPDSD
Summary of the method: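 Using HepG2 hepatoma cells carrying cis-acting multiplexed reporters, mRNA induction is detected after a 24 h exposure. Gain- and loss-of-signal responses are fitted relative to DMSO-treated cells.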

[15] = BSK_3C_TissueFactor: BioMAP Diversity Plus: 3C Assay for Tissue Factor Biomarker Activity (AID 2282997); conditions: BioMAP 3C HUVEC, tissue factor biomarker readout; actives raise or lower the signal
Summary of the method: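 Endothelial monolayers (human umbilical vein, primary) are dosed, incubated 24 h, and assayed for Tissue Factor by ELISA; DMSO serves as negative control for bidirectional fitting.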

[16] = BSK_3C_uPAR: BioMAP Diversity Plus: 3C Assay for Urokinase-type plasminogen activator receptor (uPAR) Biomarker Activity (AID 2282998); conditions: BioMAP 3C HUVEC, uPAR biomarker ELISA; actives raise or lower the signal
Summary of the method: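 Primary human umbilical vein endothelial cells, 3C system; surface uPAR measured by ELISA 24 h after dosing. Cytotoxicity via SRB total protein in parallel cultures; bidirectional fit against DMSO.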

[17] = BSK_3C_VCAM1: BioMAP Diversity Plus: 3C Assay for Vascular cell adhesion molecule 1 (VCAM1) Biomarker Activity (AID 2282999); conditions: BioMAP 3C HUVEC, VCAM1 ELISA, cytokine-stimulated; actives raise or lower the signal
Summary of the method: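 Human umbilical vein endothelial cells were dosed with compound for 24 h, after which cell-surface VCAM-1 was quantified by ELISA. Bidirectional curve fitting used DMSO as negative control and activity baseline.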

[18] = BSK_4H_Eotaxin3: BioMAP Diversity Plus: 4H Assay for Eotaxin 3 Biomarker Activity (AID 2283000); conditions: primary human endothelial cells (HUVEC); actives raise or lower the signal
Summary of the method: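 ELISA quantitation of CCL26 (Eotaxin-3) protein from chemically dosed human vascular endothelial cells at 24 h; increases and decreases both scored relative to DMSO-treated baseline.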

[19] = target: Bile acid receptor (Homo sapiens) (UniProt Q96RI1); test: ATG_FXR_TRANS: Attagene TRANS-FACTORIAL HepG2 Assay for Farnesoid X Receptor (FXR) (AID 2282979; active = hit-call score of the fitted dose curve at least 0.9, where 1 is the maximum;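 note: hits raise reporter mRNA above DMSO so AC50 marks FXR activation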); conditions: HepG2 Attagene TRANS FXR-GAL4 reporter transcription
Sequence of Bile acid receptor (Homo sapiens) (Q96RI1 whole entry, looked up, the tested form may be a part): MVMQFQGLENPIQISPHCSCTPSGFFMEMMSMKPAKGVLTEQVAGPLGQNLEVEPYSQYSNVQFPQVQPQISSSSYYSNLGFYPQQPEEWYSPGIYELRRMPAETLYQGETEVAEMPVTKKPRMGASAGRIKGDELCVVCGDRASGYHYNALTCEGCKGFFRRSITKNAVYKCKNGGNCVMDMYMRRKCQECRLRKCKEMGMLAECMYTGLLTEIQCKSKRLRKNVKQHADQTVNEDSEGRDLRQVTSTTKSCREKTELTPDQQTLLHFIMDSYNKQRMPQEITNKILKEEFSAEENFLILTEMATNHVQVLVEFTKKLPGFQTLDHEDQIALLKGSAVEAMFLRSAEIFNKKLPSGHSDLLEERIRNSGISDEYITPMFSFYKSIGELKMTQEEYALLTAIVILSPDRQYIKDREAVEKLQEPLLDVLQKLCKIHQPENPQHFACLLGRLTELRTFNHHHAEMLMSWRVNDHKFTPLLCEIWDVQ
Summary of the method: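 After 24 h chemical treatment of transfected HepG2 cells, GAL4-UAS reporter transcripts driven by an exogenous FXR-GAL4 fusion were measured by RT-PCR and capillary electrophoresis. Increases over DMSO were fitted.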

Measured: AC50

C=CC(=O)N(C)C
inactive: [1] | [2] | [3] | [4] | [5] | [6] | [7] | [8] | [9] | [10]

CCOP(=S)(OCC)SCSP(=S)(OCC)OCC
active: [1] 7.73 µM | [2] 18.9 µM
not listed: [4] | [19]
inactive: all other assays above

O=C/C=C/c1ccccc1
active: [10] 30.8 µM
not listed: [3] | [6] | [15] | [16] | [17] | [18] | [19]
inactive: all other assays above

CCOC(=O)Nc1cccc(OC(=O)Nc2ccccc2)c1
active: [10] 17.2 µM
inactive: [1] | [2] | [11] | [5] | [6] | [7] | [8] | [9] | [14]

COP(=S)(OC)Oc1cc(Cl)c(Cl)cc1Cl
active: [10] 34.1 µM | [15] 2.21 µM | [18] 20 µM
not listed: [4] | [6] | [14] | [19]
inactive: all other assays above

CCC[CH2][Sn]([Cl])([Cl])[Cl]
inactive: [19] | [11] | [5] | [6] | [7] | [8] | [9] | [13]
active: [10] 5.38 µM

Oc1c(I)cc(I)cc1I
active: [19] 100 µM | [12] 100 µM | [13] 34.5 µM | [16] 10.5 µM | [17] 15.5 µM | [18] 20 µM
not listed: [1] | [2]
inactive: all other assays above

O=C(O)Cc1ccccc1
inactive: [19] | [11] | [5] | [6] | [7] | [8] | [9] | [13]
active: [10] 25.9 µM

O=C(Nc1ccc2[nH]ccc2c1)c1cc2cc(F)ccc2n1Cc1cccc(F)c1
active: [8] 16.6 µM | [9] 7.2 µM | [10] 8.08 µM | [15] 8.59 µM | [16] 7.15 µM | [17] 11.7 µM | [18] 11.1 µM
not listed: [1] | [2] | [3] | [13]
inactive: all other assays above

Nc1ccc(N=Nc2ccc(-c3ccc(N=Nc4c(S(=O)(=O)O)cc5cc(S(=O)(=O)O)c(N=Nc6ccccc6)c(O)c5c4N)cc3)cc2)c(N)c1
not listed: [4] | [13] | [14] | [15] | [16] | [17] | [18] | [19]
inactive: all other assays above
